Measured values from the supplement of paper PMC13172266.
Structures can show the parent of a compound that is named as a salt.

Columns and labels:
Assay in all cases: cell proliferation relative to vehicle (% of vehicle); higher = less growth inhibition
Details in all cases: 72 h
[1] = system: U2932 TK216-resistant clone 2
Method in brief: (§1)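 Each of 348 targeted inhibitors was tested at 500 nM or 50 nM for 72 h on U2932 cells, both parental and two clones resistant to an ETS-targeting agent. Readout was by MTT with absorbance read on a Cytation 3. Proliferation appears as percent of proliferating cells relative to vehicle (DMSO).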

[2] = system: U2932 TK216-resistant clone 3
Method in brief: as §1

U2932 parental = system: U2932 parental
Method in brief: as §1

Row | SMILES | cell proliferation ([1]; 50 nM) | cell proliferation ([1]; 500 nM) | cell proliferation ([2]; 50 nM) | cell proliferation ([2]; 500 nM) | cell proliferation (U2932 parental; 50 nM) | cell proliferation (U2932 parental; 500 nM)
1 | CCNC(=O)c1noc(-c2cc(C(C)C)c(O)cc2O)c1-c1ccc(CN2CCOCC2)cc1 | 4.68 | 4.69 | 21.4 | 21.1 | 3.32 | 3.9
2 | O=C1c2c(O)ccc(O)c2C(=O)c2c(NCCNCCO)ccc(NCCNCCO)c21 [Mitoxantrone HCl] | 9.19 | 5.75 | 14.8 | 10.6 | 16.4 | 7.06
3 | CCOc1cc(C(=O)N2CCC(N3CCN(C)CC3)CC2)ccc1Nc1ncc2c(n1)N(C1CCCC1)c1ccccc1C(=O)N2C | 95 | 74.3 | 95.4 | 65.4 | 94.8 | 75.5
4 | Cc1ccc(NC(=O)c2ccc(CN3CCN(C)CC3)cc2)cc1Nc1nc(-c2cccnc2)cs1 [Masitinib (AB1010)] | 95.6 | 83.5 | 100 | 86.2 | 92.5 | 92.7
5 | C[C@@H](Oc1cc(-c2cnn(C3CCNCC3)c2)cnc1N)c1c(Cl)ccc(F)c1Cl | 97.6 | 74.4 | 86.4 | 61.9 | 89.9 | 56.5
6 | CC(=O)c1c(C)c2cnc(Nc3ccc(N4CCNCC4)cn3)nc2n(C2CCCC2)c1=O | 93.7 | 85.1 | 97.3 | 92.5 | 87.6 | 88.8
7 | CC1(C)CC[C@]2(NC(=O)C(C)(F)F)CC[C@]3(C)[C@H](C(=O)C=C4[C@@]5(C)C=C(C#N)C(=O)C(C)(C)[C@@H]5CC[C@]43C)[C@@H]2C1 [Omaveloxolone (RTA-408)] | 95.5 | 10 | 103 | 23.8 | 93.8 | 14.7
8 | CC[C@H](NC(=O)[C@H](C)NC)C(=O)N1C[C@@H](O)C[C@H]1Cc1c(-c2[nH]c3cc(F)ccc3c2C[C@@H]2C[C@H](O)CN2C(=O)[C@H](CC)NC(=O)[C@H](C)NC)[nH]c2cc(F)ccc12 [Birinapant] | 102 | 100 | 99.4 | 90.9 | 103 | 101
9 | C=CC(=O)N1C/C(=C\c2ccc([N+](=O)[O-])cc2)C(=O)/C(=C/c2ccc([N+](=O)[O-])cc2)C1 | 31.4 | -1.71 | 30.7 | -2.43 | 34.3 | 1.03
10 | Nc1ccccc1NC(=O)c1ccc(CNC(=O)OCc2cccnc2)cc1 [Entinostat (MS-275)] | 104 | 74.8 | 88.2 | 66.7 | 93.2 | 66.2
11 | O=c1[nH]c(=O)n([C@H]2C[C@H](O)[C@@H](CO)O2)cc1F [Floxuridine] | 60.3 | 37.4 | 95.2 | 72.5 | 73.1 | 34.2
12 | C[C@]12CC[C@@H]3c4ccc(O)cc4C[C@@H](CCCCCCCCC[S+]([O-])CCCC(F)(F)C(F)(F)F)[C@H]3[C@@H]1CC[C@@H]2O (some centres not stated) [Fulvestrant] | 98.2 | 101 | 103 | 104 | 98.8 | 93.9
13 | CC(=O)O[C@@]12CO[C@@H]1C[C@H](O)[C@@]1(C)C(=O)[C@H](O)C3=C(C)[C@@H](OC(=O)[C@H](O)[C@@H](NC(=O)OC(C)(C)C)c4ccccc4)C[C@@](O)([C@@H](OC(=O)c4ccccc4)[C@H]21)C3(C)C [Docetaxel] | 8.81 | 11.6 | 5.58 | 6.54 | 9.62 | 9.31
14 | Cc1cc(C(C)Nc2ccccc2)c2nc(N3CCOCC3)cc(=O)n2c1 (configuration not stated) | 103 | 101 | 105 | 98.3 | 102 | 92.9
15 | COc1ccc(C2=N[C@H](c3ccc(Cl)cc3)[C@H](c3ccc(Cl)cc3)N2C(=O)N2CCNC(=O)C2)c(OC(C)C)c1 [Nutlin-3b] | 105 | 96.6 | 100 | 107 | 102 | 99.6
16 | N#Cc1c(Oc2ccc(F)c(NC(=O)Cc3cccc(C(F)(F)F)c3)c2)ccc2nc(NC(=O)C3CC3)sc12 | 104 | 92.8 | 107 | 103 | 95.9 | 98.6
17 | NCC(=O)Nc1ccc(-n2nc(C(F)(F)F)cc2-c2ccc3c(ccc4ccccc43)c2)cc1 | 99.6 | 84.6 | 95.3 | 72.8 | 96.2 | 82.4
18 | COc1cc2c(c(OC)c1OC)-c1c(cc3c(c1OC)OCO3)CC(C)C(C)C2 (configuration not stated) [Schisandrin B (Sch B)] | 99.1 | 104 | 108 | 97.6 | 97.2 | 95.9
19 | Oc1c2ccccc2c2c3c(cccc13)N=N2 | 101 | 113 | 105 | 104 | 103 | 101
20 | COC(=O)Nc1ccc(-c2nc(N3CCOCC3)c3cnn(C4CCN(C(=O)OC)CC4)c3n2)cc1 | 107 | 55.1 | 101 | 56.4 | 101 | 46.9
21 | C[C@]12C=CC(=O)C=C1CC[C@@H]1[C@@H]2C(=O)C[C@@]2(C)[C@H]1CC[C@]2(O)C(=O)CO [Prednisone] | 95.3 | 94.8 | 105 | 102 | 97.3 | 100
22 | CC(=O)Nc1cccc(-n2c(=O)n(C3CC3)c(=O)c3c(Nc4ccc(I)cc4F)n(C)c(=O)c(C)c32)c1 | 103 | 105 | 98.2 | 93.7 | 92.9 | 94.4
23 | NC(=O)c1cccc2cn(-c3ccc([C@@H]4CCCNC4)cc3)nc12 [MK-4827(Niraparib) tosylate] | 103 | 91.7 | 109 | 103 | 92.5 | 97.1
24 | Cc1ccc(S(=O)(=O)/C=C/C#N)cc1 | 107 | 113 | 109 | 104 | 102 | 102

Row | SMILES | cell proliferation ([1]; 50 nM) | cell proliferation ([1]; 500 nM) | cell proliferation ([2]; 50 nM) | cell proliferation ([2]; 500 nM) | cell proliferation (U2932 parental; 50 nM) | cell proliferation (U2932 parental; 500 nM)
25 | CC[C@@]1(O)C(=O)OCc2c1cc1n(c2=O)Cc2cc3c(CN(C)C)c(O)ccc3nc2-1 [Topotecan HCl] | 9.75 | 5 | 12.8 | 5.92 | 11.1 | 2.71
26 | Cc1cc(Nc2cc(N3CCN(C)CC3)nc(/C=C/c3ccccc3)n2)n[nH]1 [ENMD-2076 L-(+)-Tartaric acid] | 101 | 61.9 | 105 | 57.2 | 99 | 47.6
27 | O=c1sn(-c2cccc3ccccc23)c(=O)n1Cc1ccccc1 [Tideglusib] | 94 | 106 | 103 | 101 | 89.3 | 93.1
28 | O=C(/C=C/c1cccc(S(=O)(=O)Nc2ccccc2)c1)NO [Belinostat (PXD101)] | 104 | 48.6 | 98.1 | 67.6 | 90.1 | 41.8
29 | N=C1NC(=O)/C(=C/c2ccc(O)cc2)S1 [Mirin] | 103 | 94.6 | 107 | 102 | 90.9 | 97.3
30 | O=c1[nH]cc(F)c(=O)[nH]1 [Fluorouracil (5-Fluoracil, 5-FU)] | 102 | 102 | 103 | 106 | 102 | 96.2
31 | CCCCCCCCCCCCc1ccc(S(=O)(=O)Nc2nncs2)cc1 | 102 | 88.7 | 102 | 100 | 101 | 100
32 | CC#CC(=O)N1CCC[C@H]1c1nc(-c2ccc(C(=O)Nc3ccccn3)cc2)c2c(N)nccn12 | 70 | 64.8 | 75.8 | 72.9 | 77.4 | 75.6
33 | O=C(O)C(=O)O.[NH-][C@@H]1CCCC[C@H]1[NH-].[Pt+2] [Oxaliplatin] | 104 | 99 | 105 | 96.6 | 96.8 | 93.2
34 | NC(=O)c1ccc(N(C(N)=O)c2c(F)cccc2F)nc1-c1ccc(F)cc1F | 106 | 100 | 108 | 99.3 | 99.3 | 98.7
35 | CC(C)c1onc(-c2c(Cl)cccc2Cl)c1COc1ccc(/C=C/c2cccc(C(=O)O)c2)c(Cl)c1 | 105 | 112 | 104 | 105 | 108 | 111
36 | C[C@@H]1C[C@H]2[C@@H]3CCC4=CC(=O)C=C[C@]4(C)[C@@]3(F)[C@@H](O)C[C@]2(C)[C@@]1(O)C(=O)CO [Dexamethasone (DHAP)] | 76.1 | 79 | 80.9 | 71.2 | 77.4 | 74.2
37 | CN1CCN(c2ccc3nc(-c4c(N)c5c(F)cccc5[nH]c4=O)[nH]c3c2)CC1 [Dovitinib (TKI-258, CHIR-258)] | 103 | 83.9 | 95.7 | 83.3 | 95.1 | 96.9
38 | O=C1CCC(N2C(=O)c3ccccc3C2=O)C(=O)N1 (configuration not stated) [Thalidomide] | 105 | 106 | 104 | 101 | 103 | 101
39 | Cc1cc(CS(=O)(=O)c2ccccc2)cc(OCc2ccc(CN3CCC[C@@H]3CO)cc2)c1 | 105 | 90.6 | 106 | 97.9 | 97.2 | 107
40 | COC(=O)c1ccc([C@H]2c3[nH]c4ccccc4c3C[C@H](C(=O)OC)N2C(=O)CCl)cc1 | 85 | -2.9 | 84 | -4.49 | 100 | -1.25
41 | COCC[n+]1c2c(n(Cc3cnccn3)c1C)C(=O)c1ccccc1C2=O [YM155 (Sepantronium Bromide)] | -0.426 | -1.48 | -1.12 | -4.35 | 0.598 | -3.81
42 | COc1cc(Nc2ncc(F)c(Nc3ccc4c(n3)N(COP(=O)(O)O)C(=O)C(C)(C)O4)n2)cc(OC)c1OC [Fostamatinib (R788)] | 96.7 | 92.8 | 97.2 | 95 | 96.7 | 93.6
43 | COc1nc(C)cnc1NS(=O)(=O)c1cccnc1-c1ccc(-c2nnco2)cc1 [Zibotentan (ZD4054)] | 95.1 | 104 | 106 | 102 | 97.2 | 95.2
44 | Cc1cc([C@@H](C)Nc2ccccc2C(=O)O)c2nc(N3CCOCC3)cc(=O)n2c1 | 107 | 95 | 103 | 95.3 | 99.9 | 101
45 | C[C@@H](N)[C@H]1CC[C@H](C(=O)Nc2ccncc2)CC1 | 98.8 | 102 | 100 | 103 | 94.8 | 97.7
46 | C=CCNC1=C2C[C@@H](C)C[C@H](OC)[C@H](O)[C@@H](C)/C=C(\C)[C@H](OC(N)=O)[C@@H](OC)/C=C\C=C(/C)C(=O)NC(=CC1=O)C2=O [17-AAG (Tanespimycin)] | 103 | 115 | 105 | 114 | 96.7 | 107
47 | CC(=O)O[C@H]1C(=O)[C@@]2(C)[C@H]([C@H](OC(=O)c3ccccc3)[C@]3(O)C[C@H](OC(=O)[C@H](O)[C@@H](NC(=O)c4ccccc4)c4ccccc4)C(C)=C1C3(C)C)[C@]1(OC(C)=O)CO[C@@H]1C[C@@H]2O [Paclitaxel] | 11.2 | 14.3 | 6.88 | 4.73 | 11.2 | 9.85
